According to PubChem BioAssay (Tox21):
Where “and” joins values, the source holds several entries; their conditions need not be identical. Equal values may be shown once. Results filed as inconclusive are left out. Some structures have more than one record in an assay (separate samples or runs), and their calls can disagree. Calls of active or inactive are those of the source. Unless noted, calls follow the shape of the full dose curve.

Key:
[1] = Nuclear factor erythroid 2-related factor 2/antioxidant responsive element (Nrf2/ARE) small molecule agonists: qHTS cell viability counter screen in human keratinocytes (AID 1919968; active = well fitted curve in the direction sought with a large enough effect in the repeat runs; an effect the other way counts as inactive or inconclusive; also: nearly all actives have a fitted effect of over 55% in size; also: potency is read from the fitted curve at half-maximal effect)
Method in brief: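 Measured as CellTiter-Fluor fluorescence, this readout tracks cytotoxicity in the same wells as the ARE-luciferase screen. HaCaT reporter cells (1,500/well) received compounds after a 5 h pre-incubation and were exposed for 23 h.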

[2] = molecular target: Gonadotropin-releasing hormone receptor (Homo sapiens) (UniProt P30968); assay: Human gonadotropin-releasing hormone receptor (GnRHR) small molecule agonists, calcium flux assay in GnRHR-HEK293 cells (AID 1920063); also: nearly all actives have a fitted effect of over 35% in size
Sequence of Gonadotropin-releasing hormone receptor (Homo sapiens) (P30968 whole entry, looked up): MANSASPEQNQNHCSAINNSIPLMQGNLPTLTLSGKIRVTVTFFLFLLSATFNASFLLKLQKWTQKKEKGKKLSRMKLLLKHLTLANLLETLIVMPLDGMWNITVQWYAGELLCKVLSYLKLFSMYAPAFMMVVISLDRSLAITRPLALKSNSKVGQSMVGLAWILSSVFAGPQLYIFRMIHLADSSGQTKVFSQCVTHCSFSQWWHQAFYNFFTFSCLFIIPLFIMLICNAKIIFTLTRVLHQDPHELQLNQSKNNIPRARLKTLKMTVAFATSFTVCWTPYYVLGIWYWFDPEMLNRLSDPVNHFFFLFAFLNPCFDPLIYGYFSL
Method in brief: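 Fluorescence kinetics (480 nm excitation, 540 nm emission; 3 min, 1 s steps) report calcium mobilisation in human GnRHR-HEK293 cells in agonist mode. Dye incubation: 1 h, 37 C.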

[3] = molecular target: KiSS-1 receptor (Homo sapiens) (UniProt Q969F8); assay: Human kisspeptin (KISS1R) small molecule agonists, calcium flux assay in KISS1R-HEK293 cells (AID 1920064; active = well fitted curve in the direction sought with a large enough effect in the repeat runs; an effect the other way counts as inactive or inconclusive)
Sequence of KiSS-1 receptor (Homo sapiens) (Q969F8 whole entry, looked up): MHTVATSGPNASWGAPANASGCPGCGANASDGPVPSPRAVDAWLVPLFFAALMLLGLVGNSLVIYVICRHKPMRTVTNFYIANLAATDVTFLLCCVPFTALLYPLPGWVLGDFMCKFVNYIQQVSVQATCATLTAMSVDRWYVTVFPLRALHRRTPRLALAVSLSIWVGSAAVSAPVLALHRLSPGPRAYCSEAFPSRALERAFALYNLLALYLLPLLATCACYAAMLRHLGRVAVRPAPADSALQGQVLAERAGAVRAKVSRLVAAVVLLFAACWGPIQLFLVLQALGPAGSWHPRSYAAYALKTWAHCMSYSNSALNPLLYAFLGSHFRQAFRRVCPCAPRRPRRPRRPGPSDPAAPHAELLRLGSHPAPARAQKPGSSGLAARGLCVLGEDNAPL
Method in brief: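 Measures KISS1R agonism through calcium-sensitive dye fluorescence in stably transfected HEK293 cells, read for 3 min after pin-tool compound delivery; 15-point titrations in triplicate.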

[4] = G protein-coupled receptor (GPCR) small molecule agonists, calcium flux assay: HEK293 wild type cell line counter screen (AID 1920065)
Method in brief: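 Readout: fluorescence at 480 nm excitation/540 nm emission, sampled at 1 s intervals for 3 min. Cells had been cultured 18 h, then dye-loaded 1 h at 37 C before compound or ATP addition.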

[5] = p53 small molecule agonists, cell-based qHTS assay with human liver microsomes (AID 1963577);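 also: p53 response element beta-lactamase reporter cells with liver microsomes plus NADPH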
Method in brief: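 In this qHTS, p53 response-element beta-lactamase cells receive test compound together with a microsome/NADPH activating system (0.5 mg/mL final each) and are incubated 16 h at 37 C before LiveBLAzer fluorescence detection.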

[6] = p53 small molecule agonists, cell-based qHTS assay with rat liver microsomes (AID 1963578)
Method in brief: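 Agonist mode in p53RE-bla reporter cells, with compounds co-incubated 16 h at 37 C alongside 0.5 mg/mL rat liver microsomes and 0.5 mg/mL NADPH (final), followed by a 2 h LiveBLAzer detection step.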

[7] = p53 small molecule agonists, cell-based qHTS assay with human liver microsomes: qHTS cell viability counter screen (AID 1963579); also: nearly all actives have a fitted effect of over 45% in size; also: potency is read from the fitted curve at half-maximal effect
Method in brief: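 Metabolically activated exposure: compounds, human liver microsomes and NADPH (0.5 mg/mL final apiece) were added to p53RE-bla cells seeded 5 h earlier, left 16 h at 37 C, and then assessed for viability by CellTiter-Glo luminescence.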

[8] = p53 small molecule agonists, cell-based qHTS assay with rat liver microsomes: qHTS cell viability counter screen (AID 1963580); also: nearly all actives have a fitted effect of over 45% in size
Method in brief: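 In HCT-116 cells carrying a p53 response element-bla reporter, compounds were metabolically activated in situ by rat liver microsomes with NADPH over 16 h. Cell ATP content then served as the cytotoxicity measure.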

[9] = p53 small molecule agonists, cell-based qHTS assay (AID 1963582; active = well fitted activation curve with a large enough effect in the signal ratio in the repeat runs, not every such curve was filed as active; the % refers to the signal ratio)
Method in brief: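 Compounds are pin-transferred in DMSO onto p53RE-bla cells and incubated 16 h at 37 C. The B/G FRET beta-lactamase substrate is then applied for 2 h at RT and fluorescence recorded.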

[10] = molecular target: 5-hydroxytryptamine receptor 2A (Homo sapiens) (UniProt P28223); assay: 5-hydroxytryptamine receptor 2A (HTR2A) small molecule antagonists, cell-based qHTS assay (AID 1963586); also: nearly all actives have a fitted effect of over 45% in size
Sequence of 5-hydroxytryptamine receptor 2A (Homo sapiens) (P28223 whole entry, looked up): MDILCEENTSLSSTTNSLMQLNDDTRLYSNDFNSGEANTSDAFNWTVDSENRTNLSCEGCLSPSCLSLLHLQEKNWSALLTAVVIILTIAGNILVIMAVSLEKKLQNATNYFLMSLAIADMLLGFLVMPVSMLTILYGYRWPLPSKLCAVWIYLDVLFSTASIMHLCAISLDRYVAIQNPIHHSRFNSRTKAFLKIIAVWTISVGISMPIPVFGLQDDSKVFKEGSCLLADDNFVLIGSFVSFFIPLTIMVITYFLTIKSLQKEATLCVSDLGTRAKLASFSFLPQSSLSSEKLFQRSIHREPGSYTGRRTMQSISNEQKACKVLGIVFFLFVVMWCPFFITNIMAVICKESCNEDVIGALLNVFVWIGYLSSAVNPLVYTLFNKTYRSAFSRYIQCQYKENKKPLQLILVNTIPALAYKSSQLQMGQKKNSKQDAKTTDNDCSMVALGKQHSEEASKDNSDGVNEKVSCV
Method in brief: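 Antagonist-mode intracellular calcium assay: DOI (4 nM) added after 5 min compound pre-incubation at room temperature to dye-loaded HTR2A-CHO cells. Fluorescence followed for 3 min, sampled every second.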

[11] = molecular target: Muscarinic acetylcholine receptor M1 (Homo sapiens) (UniProt P11229); assay: Cholinergic receptor muscarinic 1 (CHRM1) small molecule antagonists, cell-based qHTS assay (AID 1963588); also: nearly all actives have a fitted effect of over 40% in size; also: potency is read from the fitted curve at half-maximal effect
Sequence of Muscarinic acetylcholine receptor M1 (Homo sapiens) (P11229 whole entry, looked up): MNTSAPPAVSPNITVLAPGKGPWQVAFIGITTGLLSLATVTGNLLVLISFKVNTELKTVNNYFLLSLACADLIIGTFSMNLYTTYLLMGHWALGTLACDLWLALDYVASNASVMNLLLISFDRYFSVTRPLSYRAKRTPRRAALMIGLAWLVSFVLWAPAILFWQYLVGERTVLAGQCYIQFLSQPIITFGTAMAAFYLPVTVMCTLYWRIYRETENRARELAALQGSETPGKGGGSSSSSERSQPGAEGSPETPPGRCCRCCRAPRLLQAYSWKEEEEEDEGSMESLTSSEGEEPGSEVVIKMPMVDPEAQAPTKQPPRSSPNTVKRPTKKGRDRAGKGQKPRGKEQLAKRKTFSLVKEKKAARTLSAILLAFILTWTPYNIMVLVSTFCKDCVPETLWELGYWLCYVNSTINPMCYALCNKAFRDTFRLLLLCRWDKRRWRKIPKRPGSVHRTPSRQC
Method in brief: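 CHRM1-CHO calcium-flux assay, antagonist mode. Cells were seeded 18 h, dye-loaded 1 h at 37 C and given compound for 5 min at RT, then acetylcholine was added at 50nM. FDSS fluorescence was read 3 min; 15 concentrations, three runs.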

[12] = molecular target: Muscarinic acetylcholine receptor M1 (Homo sapiens) (UniProt P11229); assay: Cholinergic receptor muscarinic 1 (CHRM1) small molecule agonists, cell-based qHTS assay (AID 1963589); also: nearly all actives have a fitted effect of over 35% in size
Method in brief: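 Each compound was tested at 15 concentrations across three independent runs on dye-loaded CHO cells stably expressing human CHRM1, reading intracellular calcium fluorescence kinetically at 1 sec intervals.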

[13] = cAMP Responsive Elements (CRE) small molecule agonists, cell-based qHTS assay (AID 1963590); also: potency is read from the fitted curve at half-maximal effect
Method in brief: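 Cell line: CRE-bla HEK 293T; medium DMEM/10% dialyzed FBS/0.1 mM NEAA/1 mM pyruvate/25 mM HEPES; 3 h compound exposure; beta-lactamase FRET readout after 2 h substrate loading at RT.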

[14] = cAMP Responsive Elements (CRE) small molecule antagonists, cell-based qHTS assay (AID 1963591; active = well fitted inhibition curve with a large enough effect in the signal ratio in the repeat runs, not every such curve was filed as active; the % refers to the signal ratio)
Method in brief: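 Inhibition of NKH477-driven (0.25 uM final) CRE-beta-lactamase signal in HEK293T cells, 3 h compound exposure at 37 °C, detected by FRET substrate fluorescence.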

[15] = molecular target: Beta-2 adrenergic receptor (Homo sapiens) (UniProt P07550); assay: Adrenergic beta2 receptor (ADRB2) small molecule antagonists, cell-based qHTS assay (AID 1963592); also: series mostly up to about 92 µM; nearly all actives have a fitted effect of over 50% in size
Sequence of Beta-2 adrenergic receptor (Homo sapiens) (P07550 whole entry, looked up): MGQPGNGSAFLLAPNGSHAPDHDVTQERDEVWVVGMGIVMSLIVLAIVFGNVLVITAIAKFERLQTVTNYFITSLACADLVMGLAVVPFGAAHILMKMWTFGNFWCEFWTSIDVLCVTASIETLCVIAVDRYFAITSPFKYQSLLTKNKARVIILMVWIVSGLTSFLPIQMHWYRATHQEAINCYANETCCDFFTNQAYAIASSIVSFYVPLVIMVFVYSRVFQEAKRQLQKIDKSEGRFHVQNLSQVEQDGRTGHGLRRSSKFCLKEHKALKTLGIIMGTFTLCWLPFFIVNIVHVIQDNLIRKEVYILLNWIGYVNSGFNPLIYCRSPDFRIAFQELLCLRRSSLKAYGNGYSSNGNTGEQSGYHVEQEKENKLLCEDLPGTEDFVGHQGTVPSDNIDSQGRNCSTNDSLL
Method in brief: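 Cells (CHO, stable ADRB2 overexpression) incubated 18-20hr at 37C; compounds added from DMSO; agonist mix (1nM isoproterenol, 100uM IBMX, 25uM Ro-20-1724) added; 0.5hr RT; d2-cAMP and anti-cAMP-cryptate added; 1hr RT; 665/615 nm read.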

[16] = molecular target: D(2) dopamine receptor (Homo sapiens) (UniProt P14416); assay: Dopamine D2 receptor (DRD2) small molecule agonists, cell-based qHTS assay (AID 1963594); also: nearly all actives have a fitted effect of over 35% in size
Sequence of D(2) dopamine receptor (Homo sapiens) (P14416 whole entry, looked up): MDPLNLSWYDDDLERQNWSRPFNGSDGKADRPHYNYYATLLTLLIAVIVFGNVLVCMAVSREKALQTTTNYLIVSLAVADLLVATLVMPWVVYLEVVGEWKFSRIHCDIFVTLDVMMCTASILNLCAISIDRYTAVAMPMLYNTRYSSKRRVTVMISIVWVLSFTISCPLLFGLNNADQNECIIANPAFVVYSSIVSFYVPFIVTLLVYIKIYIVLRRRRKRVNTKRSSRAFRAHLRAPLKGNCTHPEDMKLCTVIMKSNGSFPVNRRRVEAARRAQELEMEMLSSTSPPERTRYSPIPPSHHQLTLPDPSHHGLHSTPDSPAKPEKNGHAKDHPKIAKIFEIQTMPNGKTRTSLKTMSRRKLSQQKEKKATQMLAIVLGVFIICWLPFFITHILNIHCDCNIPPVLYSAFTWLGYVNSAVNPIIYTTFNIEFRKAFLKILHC
Method in brief: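 HEK293 cells stably expressing DRD2 were cultured 24 h at 37 C, then given Ro20-1724 (0.1 mM final) and compounds for 10 min at room temperature. NKH477 (200nM) was then added for 30 min. cAMP was read by HTRF.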

[17] = molecular target: D(2) dopamine receptor (Homo sapiens) (UniProt P14416); assay: Dopamine D2 receptor (DRD2) small molecule antagonists, cell-based qHTS assay (AID 1963595; active = well fitted inhibition curve with a large enough effect in the signal ratio in the repeat runs, with a control signal flat; the % refers to the signal ratio)
Method in brief: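 Antagonism was scored as restored cAMP in HEK293-DRD2 cells. These cells were stimulated with 200 nM NKH477 and 12 nM quinpirole for 30 min at room temperature, in the presence of 0.1 mM Ro20-1724.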

[18] = p53 small molecule agonists, cell-based qHTS assay: qHTS cell viability counter screen (AID 1963581); also: nearly all actives have a fitted effect of over 45% in size; also: potency is read from the fitted curve at half-maximal effect
Method in brief: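 In the same plates used for the p53 bla reporter, HCT-116 cells given compounds for 16 h at 37 C received CellTiter-Glo; luminescence was recorded 30 min later at room temperature.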

[19] = molecular target: 5-hydroxytryptamine receptor 2A (Homo sapiens) (UniProt P28223); assay: 5-hydroxytryptamine receptor 2A (HTR2A) small molecule agonists, cell-based qHTS assay (AID 1963587); also: nearly all actives have a fitted effect of over 30% in size
Method in brief: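 HTR2A-CHO cells, plated 18 h at 37 C/5% CO2, dye-loaded 1 h at 37 C; compounds in DMSO added by pin tool (agonist mode). Intracellular calcium flux read as kinetic fluorescence on FDSS over 2 min at 1 s intervals.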

[20] = molecular target: Beta-2 adrenergic receptor (Homo sapiens) (UniProt P07550); assay: Adrenergic beta2 receptor (ADRB2) small molecule agonists, cell-based qHTS assay (AID 1963593);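 also: CHO cells stably overexpressing human ADRB2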
Method in brief: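 CHO cells stably over-expressing ADRB2 were plated overnight at 37C, then dosed with compounds plus a stimulation mix containing 100uM IBMX and 25uM Ro-20-1724 for 0.5hr at room temperature. cAMP was measured by HTRF competition, 1hr.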
% is scaled to controls: 0 for no effect and ±100 for the full control effect.

Nc1cc(=O)[nH]c(N)n1
inactive: Potency [1] | Potency [2] | Potency [3] | Potency [4] | Potency [5] | Potency [6] | Potency [7] | Potency [8] | Potency [9] | Potency [10] | Potency [11] | Potency [12] | Potency [13] | Potency [14] | Potency [15] | Potency [16] | Potency [17]

COc1ccc2nc(N)sc2c1
inactive: Potency [1] | Potency [2] | Potency [3] | Potency [4] | Potency [7] | Potency [8] | Potency [18] | Potency [10] | Potency [19] | Potency [11] | Potency [12] | Potency [13] | Potency [15] | Potency [20] | Potency [16] | Potency [17]

C=CCCCCCCCCCCCCCCCC
inactive: activity change, negative = cytotoxicity [1] 2.1% [at 8.39 µM] | activity change [2] 0.969% [at 5.22 µM, stronger effect = higher value] | activation [3] 0.739% [at 6.97 µM] | activation [4] -0.775% [at 5.23 µM] | activation [5] -1.7% [at 5.99 µM] | activation [6] -2.36% [at 5.99 µM] | activity change, negative = cytotoxicity [8] -2.99% [at 5.99 µM] | activity change, negative = cytotoxicity [18] -20.9% [at 5.99 µM] | activation [9] 2.83% [at 5.99 µM] | activation [19] -2.29% [at 7.02 µM] | activity, negative = inhibition [11] -31.3% [at 5.58 µM] | activation [12] 1.23% [at 6.97 µM] | activation [13] 0.435% [at 8.39 µM] | activity change, negative = inhibition [14] -13% [at 8.39 µM] | activity change, negative = inhibition [15] -9.53% [at 8.39 µM] | activation [16] 0.185% [at 8.39 µM] | activity change, negative = inhibition [17] -1.92% [at 8.38 µM]

C=C[C@H]1CN2CC[C@H]1C[C@H]2[C@H](O)c1ccnc2ccc(OC)cc12
inactive: Potency [1] | Potency [2] | Potency [3] | Potency [4] | Potency [7] | Potency [8] | Potency [18] | Potency [10] | Potency [11] | Potency [12] | Potency [13] | Potency [14] | Potency [15] | Potency [16] | Potency [17]

CCN(CC)CCN
inactive: Potency [1] | Potency [2] | Potency [3] | Potency [4] | Potency [5] | Potency [6] | Potency [8] | Potency [18] | Potency [9] | Potency [10] | Potency [19] | Potency [11] | Potency [12] | Potency [13] | Potency [14] | Potency [15] | Potency [17]

C=C(c1ccc(C(=O)O)cc1)c1cc2c(cc1C)C(C)(C)CCC2(C)C
inactive and 18.3 µM (active): Potency [11]
20.4 µM (active) and inactive: Potency [7]
inactive: Potency [2] | Potency [3] | Potency [4] | Potency [8] | Potency [10] | Potency [12] | Potency [14] | Potency [15] | Potency [20]
active: Potency [1] 27.3 µM and 23.7 µM
inactive and 12.6 µM (active): Potency [18]

CCCCCCOCCOCCO
inactive: Potency [1] | Potency [2] | Potency [3] | Potency [4] | Potency [7] | Potency [8] | Potency [18] | Potency [10] | Potency [19] | Potency [11] | Potency [12] | Potency [13] | Potency [14] | Potency [15] | Potency [16] | Potency [17]

CCOc1ccc(Cc2nccc3cc(OCC)c(OCC)cc23)cc1OCC
active: Potency [1] 4.22 µM | Potency [13] 6.68 µM
inactive: Potency [2] | Potency [3] | Potency [4] | Potency [5] | Potency [7] | Potency [8] | Potency [18] | Potency [9] | Potency [10] | Potency [19] | Potency [11] | Potency [12] | Potency [14] | Potency [15] | Potency [16]
